# Bim-Mcl-1: human Bim-Mcl-1 interaction inhibition | actives 0.1% (n = 190,000) | Bead-based flow cytometry, Bim peptide-Mcl-1 binding | inhibition, % at 10 µM | AID 1009 | Q07820; in the data active = inhibition above about 40%;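 note: 0% = no compound tracer wells and 100% = peptide blocker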
# TLR4 MyD88 comp: TLR4-MyD88 interaction inhibition in cells; inhibition, % at 8.4 µM; HeLa CL3-4 TLR4/MyD88 BLA complementation, FRET ratio; AID 861; O00206+Q99836; actives 0.18% (n = 200,000); in the data active = inhibition above about 25%;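 note: 0% = vehicle and 100% = reference inhibitor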
# Target sequence (O00206 whole entry, looked up): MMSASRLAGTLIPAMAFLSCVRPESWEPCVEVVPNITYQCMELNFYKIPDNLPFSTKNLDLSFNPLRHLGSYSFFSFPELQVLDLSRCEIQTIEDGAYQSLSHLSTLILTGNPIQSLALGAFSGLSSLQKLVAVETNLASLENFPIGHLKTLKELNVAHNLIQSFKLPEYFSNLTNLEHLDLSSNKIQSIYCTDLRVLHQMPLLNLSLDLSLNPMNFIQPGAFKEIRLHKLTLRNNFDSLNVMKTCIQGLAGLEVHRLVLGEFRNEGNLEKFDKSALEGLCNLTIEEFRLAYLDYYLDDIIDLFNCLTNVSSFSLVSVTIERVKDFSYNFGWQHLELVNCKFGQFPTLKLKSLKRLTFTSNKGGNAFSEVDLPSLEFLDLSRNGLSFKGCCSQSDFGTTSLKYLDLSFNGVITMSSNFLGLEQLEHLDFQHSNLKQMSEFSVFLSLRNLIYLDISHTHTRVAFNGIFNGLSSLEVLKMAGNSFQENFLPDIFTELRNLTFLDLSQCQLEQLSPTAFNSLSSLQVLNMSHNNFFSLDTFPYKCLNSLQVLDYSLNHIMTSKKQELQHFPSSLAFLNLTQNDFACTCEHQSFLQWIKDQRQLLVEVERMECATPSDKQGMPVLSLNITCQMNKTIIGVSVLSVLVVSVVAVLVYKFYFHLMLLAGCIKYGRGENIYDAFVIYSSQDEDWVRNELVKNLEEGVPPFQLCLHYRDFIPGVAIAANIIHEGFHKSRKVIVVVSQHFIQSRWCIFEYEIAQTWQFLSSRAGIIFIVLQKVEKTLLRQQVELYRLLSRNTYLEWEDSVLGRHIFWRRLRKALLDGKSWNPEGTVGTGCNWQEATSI
# Target sequence (Q99836 whole entry, looked up): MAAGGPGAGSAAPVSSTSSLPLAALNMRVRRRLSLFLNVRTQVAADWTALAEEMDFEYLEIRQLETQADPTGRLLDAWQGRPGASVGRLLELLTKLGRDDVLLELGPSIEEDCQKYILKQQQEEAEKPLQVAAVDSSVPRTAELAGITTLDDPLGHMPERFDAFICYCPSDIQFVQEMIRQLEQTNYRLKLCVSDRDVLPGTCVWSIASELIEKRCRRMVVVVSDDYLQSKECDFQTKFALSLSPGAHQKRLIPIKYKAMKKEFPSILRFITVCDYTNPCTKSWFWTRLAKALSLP
# Mcl1 Noxa PPI: Mcl-1/Noxa interaction inhibition | Q07820 | TR-FRET Mcl-1/Noxa peptide binding, 2 h | inhibition, % at 21.7 µM | actives 1.5% (n = 220,000);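 active = compounds that cut the protein-peptide binding signal by more than 50% relative to plate controls in a single-dose test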;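 note: His-tagged Mcl-1 with rhodamine Noxa BH3 peptide and terbium anti-His antibody; 0% = Mcl-1 plus Noxa peptide wells and 100% = peptide-only wells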
# Mcl1-Bid inh: disrupts binding of human Mcl-1 to Bid peptide; TR-FRET Mcl-1/Bid-Dy647 peptide binding, 1536-well; Q07820; actives 0.97% (n = 220,000); inhibition, % at 21.7 µM;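 active = compounds that cut the binding signal by more than half at the single screening dose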;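 note: His-tagged Mcl-1 with europium anti-His antibody binding Bid BH3 peptide; 0% = Mcl-1 plus peptide wells and 100% = peptide-only wells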
# TLR9-MyD88 block: TLR9-MyD88 interaction inhibition; Q9NR96+Q99836; CHO BLA complementation TLR9-MyD88, CCF4 FRET ratio; inhibition, % at 4.98 µM; actives 0.21% (n = 340,000);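 active = inhibition above the mean over all tested compounds plus 3 SD, cut at about 21% in these data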;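 note: 0% = DMSO only wells and 100% = clavulanate BLA inhibitor control wells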
# NOD2-RIPK2 inh: inhibitors of human NOD2-RIPK2 interaction. actives 0.38% (n = 360,000). CHO BLA complementation NOD2-RIPK2, CCF4 ratio. inhibition, % at 4.98 µM. AID 624267. O43353; in the data active = inhibition above about 21%;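 note: 0% = vehicle only and 100% = reference blocker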
# TLR9-MyD88 conf: TLR9-MyD88 interaction inhibition, confirmation; shares compounds with TLR9-MyD88 block; CHO TLR9/MyD88 BLA complementation, CCF4 FRET ratio; inhibition, % at 4.98 µM; actives 51% (n = 680); AID 540250;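 active = mean inhibition across three repeats above about 21% taken from the earlier screen, limit read from the data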;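 note: blue over green emission ratio reports constitutive TLR9 MyD88 association via BLA complementation; 0% = DMSO vehicle wells and 100% = clavulanate BLA inhibitor wells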
# BLA nonselective: counter-screen for TLR9-MyD88 inhibitors: non-selective beta-lactamase inhibitors; CHO-BLA cells, CCF4 FRET ratio, BLA reporter; AID 540251; inhibition, % at 4.98 µM; shares compounds with TLR9-MyD88 block; actives 7% (n = 680);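 active = mean inhibition above a 50% cutoff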;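 note: counterscreen of TLR9-MyD88 hits on CMV-driven BLA in CHO-K1 cells; 0% = DMSO alone and 100% = clavulanate blocking BLA; higher means less blue over green ratio so more BLA blockade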
# TLR9 CHO tox: CHO cell toxicity counter-screen for TLR9-MyD88 inhibitors; shares compounds with TLR9-MyD88 block; TLR9-MyD88 CHO cells cytotoxicity, luminescence; inhibition, % at 4.98 µM; actives 39% (n = 680); AID 588336; in the data active = inhibition above about 11%
# An asterisk follows results filed as active; x = no result given. Shown are actives, neighbours in structure and some others; about 1.8% of the full set was active somewhere.
SMILES,Bim-Mcl-1,TLR4 MyD88 comp,Mcl1 Noxa PPI,Mcl1-Bid inh,TLR9-MyD88 block,NOD2-RIPK2 inh,TLR9-MyD88 conf,BLA nonselective,TLR9 CHO tox
O=C(N/N=C/c1cccc2ccccc12)c1cc2ccccc2o1,x,x,x,x,23*,-5,3,-2,4
C#CCOCCOCCOCCNc1nc(N2CCN(C(=O)CCCCCCCCCCNC(=O)[C@H](CCCCN)n3cc(C[C@@H](C)CC)nn3)CC2)nc(N2CCN(C(=O)CCCCCCCCCCNC(=O)[C@H](CCCCN)n3cc(C[C@@H](C)CC)nn3)CC2)n1,x,x,x,x,52*,35*,29*,17,43*
O=S(=O)(Nc1cccc2ncccc12)c1cccs1,-3,5,-60,-137,29*,52*,26*,12,103*
O=C(Nc1ccn(CCOC(=O)c2ccccc2)c(=O)n1)c1ccccc1,x,x,x,x,x,-13,x,x,x
COc1ccccc1-n1c(SCC(=O)N2CCOCC2)nc2ccccc2c1=O,x,x,x,x,-8,-2,x,x,x
COc1ccc(S(=O)(=O)N2CCC(NC(=O)C3CCCCC3)CC2)cc1,x,x,x,x,21*,4,-35,1,-3
S=c1[nH]nc(-c2cccnc2)n1Cc1ccccc1,-6,-4,8,-15,24*,2,-3,-4,-3
CN(C)/C=C1\C=C2C(=O)c3ccccc3N2C1=O,x,x,-199,-48,23*,1,7,8,-1
Cc1nc(-c2cccs2)ccc1C(=O)O,5,-10,8,-17,-1,-10,x,x,x
COC(=O)C(Cc1ccc(O)cc1)NC(=O)C(C)NC(=O)c1ccc(C(C)(C)C)cc1 (stereo not drawn),x,x,x,x,-4,2,x,x,x
CCS(=O)(=O)Nc1ccc(C(=O)c2ccccc2)cc1,-2,6,4,-1,22*,8,-6,-4,5
O=C1C(Cl)=C(NCCc2ccccc2)C(=O)c2ccccc21,x,x,x,x,21*,1,50*,5,98*
Cc1ccc(/C=C/C(=O)NCc2ccco2)o1,-3,-4,32,-56,x,x,x,x,x
Cc1cnc(NC(=O)/C=C/c2ccc(Br)o2)s1,x,x,28,6,-7,-16,x,x,x
N#Cc1ccc(-c2cccnc2)nc1SCC(=O)c1ccccc1,x,x,-11,-17,21*,14,9,9,10
COc1ccc(NC(=O)CCSCCc2ccccn2)cc1OC,1,20,13,-38,7,11,x,x,x
Cc1ccc2c(c1)c1c(n2CC(O)Cn2nc(C)c(Br)c2C)C(=O)CCC1 (stereo not drawn),3,-14,9,-8,-4,-6,x,x,x
O=C(Nc1c2c(nn1-c1ccccc1)CS(=O)(=O)C2)c1ccccc1Br,x,x,x,x,23*,9,8,10,-1
CC(=O)O[C@H]1[C@H](C)OC=C[C@@H]1OC(C)=O,x,x,x,x,-10,4,x,x,x
CC1CCN(CCc2nc3cc(NC(=O)COc4ccc(Cl)cc4)ccc3n2C)CC1,x,x,x,x,8,5,x,x,x
Nc1ccc(NC(=O)NC2CCCCC2)cc1[N+](=O)[O-],-2,0,11,-49,-10,-15,x,x,x
CC(=O)Nc1nc2n(n1)C(c1ccccc1)C=C(c1ccccc1)N2 (stereo not drawn),-1,18,9,-12,56*,56*,34*,40,1
CS(=O)(=O)Nc1nc2n(n1)C(c1ccccc1)C=C(c1ccc(Br)cc1)N2 (stereo not drawn),0,17,18,26,37*,47*,8,9,2
Cc1cc(O)c(Sc2ncn[nH]2)cc1NS(=O)(=O)c1ccc(Cl)cc1,x,x,x,x,-7,3,x,x,x
CN(CCc1ccccn1)C(=O)CCC1CCCN(C(=O)c2ccccn2)C1 (stereo not drawn),-1,-4,14,-29,-4,-3,x,x,x
SMILES,Bim-Mcl-1,TLR4 MyD88 comp,Mcl1 Noxa PPI,Mcl1-Bid inh,TLR9-MyD88 block,NOD2-RIPK2 inh,TLR9-MyD88 conf,BLA nonselective,TLR9 CHO tox
Cc1ccc2[nH]c(=O)c(C(c3nnnn3CC3CCCO3)N3CCOCC3)cc2c1 (stereo not drawn),0,0,2,0,-8,-3,x,x,x
CN(C(=O)c1cncc(Br)c1)C1C2CC3CC(C2)CC1C3 (stereo not drawn),x,x,x,x,1,-7,x,x,x
O=C1CCc2cc(S(=O)(=O)N3CCCCC3)cc3c2N1CC3,x,x,x,x,-6,-3,x,x,x
CC(C)NC(=S)N/N=C/c1cc(Br)ccc1O,-6,19,-1,-79,21*,15,16,9,4
Cc1cc(/C=C2\Cc3ccccc3C2=O)c(C)n1-c1ccccc1,0,1,6,-60,21*,10,19,23,8
O=[N+]([O-])c1ccc(C=CC=Cc2ccccc2)cc1,x,x,x,x,25*,6,17,20,-3
CCN(CC)c1ccc(NC(=O)COC(=O)CCc2cc(OC)c(OC)c(OC)c2)cc1,x,x,x,x,-2,-5,x,x,x
Cc1cc(OCC(=O)NC2CC(C)(C)NC(C)(C)C2)c2c(C)cc(=O)oc2c1,x,x,x,x,-4,-5,x,x,x
COc1cc(/C=C/C(=O)OCC(=O)Nc2ccc3[nH]c(=O)[nH]c3c2)ccc1OC(F)F,x,x,x,x,23*,-10,7,3,7
Nc1cccc2c1C(=O)N(C(=O)c1ccc(Cl)c(S(=O)(=O)N3CCCCCC3)c1)C2=O,-1,19,-17,-12,28*,17,8,13,2
CCN(C(=O)COC(=O)/C=C/c1ccc(OC)c(OC)c1)c1c(N)n(Cc2ccccc2)c(=O)[nH]c1=O,x,x,x,x,-6,0,x,x,x
Nc1cc(Cl)ccc1C(=O)OCC(=O)NCC1CCCO1 (stereo not drawn),x,x,x,x,-9,-2,x,x,x
Fc1cccc(/C=N/Nc2ccc(Cl)nn2)c1,x,x,x,x,23*,5,2,0,3
CSc1nc(-c2ccc(C)cc2)[nH]c1S(=O)(=O)c1ccccc1,2,-9,26,3,-6,-3,x,x,x
N#Cc1ccsc1NC(=O)CN1CCN(c2ccc(O)cc2)CC1,-6,3,72*,-30,-4,9,x,x,x
CCOC(=O)C1CCCN(C(=O)c2cc3c(-c4cccc(OC)c4)nn(C)c3s2)C1 (stereo not drawn),0,-5,15,-11,28*,5,3,-2,27*
CCCn1c(/C=C/c2cc[n+](C)cc2)nc2ccccc21,x,x,x,x,30*,16,17,22,-1
O=C(Nc1cccc(-n2cnnn2)c1)c1ccc(OC(F)(F)F)cc1,x,x,x,x,0,-10,x,x,x
CCCOc1ccc(C(=O)N(CC(C)C)c2c(N)n(Cc3ccccc3)c(=O)[nH]c2=O)cc1,x,x,x,x,-4,-4,x,x,x
